The values that follow come from PubChem BioAssay.

As usually defined, the inhibition is the relative decrease from the control value, in per cent.

Experiment [1] in a line: Brca1-Bard1 BiLC signal decrease – luminescence, single concentration, counter-screen for Mdm2/MdmX interaction inhibitor project, confirmation (AID 504668). To be noted: Brca1/Bard1 bimolecular luciferase complementation counterscreen, at 8 µM, stronger effect = higher value. In general terms: A counterscreen serves to expose hits that act by an unwanted route or on another target.

The nature of experiment [2]: apoptosome-driven caspase-3 activation blockers – biochemical, fluorescence, DEVD-Rh110, 20 µM, confirmation (AID 504614;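 active = mean inhibition of at least 40% at 20 µM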;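 also: plate controls were DMSO wells for no effect and DEVD-CHO caspase inhibitor control wells for full effect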). To be noted: reconstituted apoptosome, caspase-3 DEVD-Rh110 fluorescence; at 20 µM; stronger effect = higher value.
A short description of experiment [3]: detection-step artefacts after completed caspase reaction – biochemical, fluorescence, Rh110, 20 µM, artefact control for Apaf-1 inhibitor project, confirmation (AID 504615;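 active = signal rise of 40% or more at 20 µM, treated as a fluorescence artifact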). The note with it: quenched caspase reaction, at 20 µM, stronger effect = higher value.
A short description of experiment [4]: inhibition of PEG-3 promoter luciferase signal – cell-based, HeLa, luciferase reporter, single concentration, confirmation (AID 602417;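 active = at 20 µM dose, 40% or more inhibition averaged across four replicates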). To be noted: HeLa PEG-Prom luciferase reporter, luminescence, overnight; at 20 µM; stronger effect = higher value. (In general: Reporter assays use an easily measured gene product as a stand-in for the process of interest.)
The target of experiment [5] is PEG-3 (UniProt Q6IN02). Briefly: inhibition of PEG-3 promoter-driven reporter – cell-based, HeLa, luciferase, CREF/GAPDH counter-screen panel, dose response (AID 624167). The note with it: CREF/GAPDH counter-screens; HeLa PEG-Prom luciferase reporter, overnight, run 1, dose range 1, at 100 µM (top of the series) unless noted.
Experiment [6] deals with PEG-3 (UniProt Q6IN02). The experiment is described as above. The note with it: CREF/GAPDH counter-screens; HeLa PEG-Prom luciferase reporter, overnight, run 2, dose range 1, at 100 µM (top of the series) unless noted.

The list shows a part of the results. The source made the active and inactive calls. Unless noted, no rule for the calls is given here.

Sequence of PEG-3 (Q6IN02 whole entry, looked up): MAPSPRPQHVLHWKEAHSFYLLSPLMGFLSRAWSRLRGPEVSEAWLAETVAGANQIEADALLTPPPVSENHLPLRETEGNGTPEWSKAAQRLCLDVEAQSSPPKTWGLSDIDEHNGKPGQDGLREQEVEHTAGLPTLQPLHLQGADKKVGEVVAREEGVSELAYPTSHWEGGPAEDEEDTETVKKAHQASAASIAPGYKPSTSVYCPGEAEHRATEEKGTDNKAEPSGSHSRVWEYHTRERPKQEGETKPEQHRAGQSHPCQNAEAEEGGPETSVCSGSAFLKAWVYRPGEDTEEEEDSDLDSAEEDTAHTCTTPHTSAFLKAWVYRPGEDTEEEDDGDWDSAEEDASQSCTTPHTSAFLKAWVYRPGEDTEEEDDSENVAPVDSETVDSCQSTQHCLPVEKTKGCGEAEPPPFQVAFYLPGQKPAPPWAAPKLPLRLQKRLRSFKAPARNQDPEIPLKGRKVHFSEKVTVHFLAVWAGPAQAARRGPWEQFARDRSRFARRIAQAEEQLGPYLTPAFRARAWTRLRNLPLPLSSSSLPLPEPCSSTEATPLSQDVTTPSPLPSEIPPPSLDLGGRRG

With `COc1ccc(NC(=O)Nc2cccc3c2O[C@H](CN(C)Cc2ccc(-c4ccccc4)cc2)[C@@H](C)CN([C@H](C)CO)C3=O)cc1`, the inhibition in experiment [1] is 31% (active). Take `CCn1cc(CN2CCC(C(=O)Nc3cccc(-c4cccc(Cl)c4)c3)CC2)c(C)n1`: the inhibition in experiment [2] was 12.8% (inactive); in experiment [4], 95.8% (active); in experiment [5] it was 98.4%; in experiment [6], 101%. In experiment [3], the activation (fluorescence interference) is 5.12% (inactive). Regarding `COc1ccc(O)c(/C=N/NC(=O)c2ccc(CSc3nc(C)cc(C)n3)cc2)c1`, the inhibition in experiment [1] was 30.7% (active). For the molecule `CC[C@]1(c2ccccc2OC)ON(c2ccccc2C(F)(F)F)C1=O`, the inhibition in experiment [1] is 34.6% (active). Take `Cc1cc(C)nc(SCc2ccc(C(=O)N/N=C/c3cccc(O)c3O)cc2)n1`: in experiment [1], the inhibition is 35.2% (active). Regarding `CCCOCc1ccc(O)c2ncccc12`, the inhibition in experiment [1] is 27.6% (active). With `O=C(CCCN1C(=O)/C(=C\c2ccco2)SC1=S)Nc1cccc2ccccc12`, the inhibition in experiment [1] was 28.5% (active). Consider `O=C(NCc1cccnc1)c1c(O)c2cccc3c2n(c1=O)CCC3`, for which the inhibition in experiment [1] is 31.4% (active). On to `Oc1c(C(c2ccccc2Cl)N2CCCC2)ccc2cccnc12` (centres undefined), for which the inhibition in experiment [1] was 31.4% (active). Consider `C/C(=N\NC(=O)c1cccc2ccccc12)c1ccccn1`, for which the inhibition in experiment [1] is 29.9% (active).

In the case of `COc1ccc(-c2csc(NC(=S)NC(=O)c3ccco3)n2)cc1Br`, in experiment [1], the inhibition is 23.1% (active). Take `Cc1cc(C)n(-c2ccc3cccc(NS(C)(=O)=O)c3n2)n1`: the inhibition in experiment [1] was 32.1% (active). Same read-out and setting: next, `CCCCNc1c(-c2ccc(OC)c(SC3CCCCC3)c2)nc2ccc(C)cn12`: 28.6% (active); `C[C@@]12C(=O)Nc3cc(Cl)ccc3C(=O)N1[C@H]1c3cc(Br)ccc3OC[C@@H]1[C@@H]2c1ccccc1`: 30.8% (active); `CCOc1ccc(/C=C/C(O)=C2/C(=O)NC3(C)CC2c2ccccc2O3)cc1OC` (centres undefined): 23.4% (active). The same measure, in the same setting: next, `Cc1ccc(-n2c(-c3ccccc3)c[n+]3c2CCc2ccccc2-3)c(C)c1`: 26.4% (active); `O=C1[C@H]2[C@@H](c3ccc(F)cc3)N3C(=O)N(c4ccc(Br)cc4)C(=O)[C@@]3(Cc3ccccc3)[C@H]2C(=O)N1C1CCCCC1`: 26.6% (active). Take `CCOC(=O)C1=C(C)n2c(s/c(=C/c3cccc([N+](=O)[O-])c3)c2=O)=NC1c1ccc(O)c(OC)c1` (centres undefined): in experiment [1], the inhibition was 26.4% (active). Same read-out and setting: with `O=C(NCCCO)c1c(O)c2cccc3c2n(c1=O)CCC3` the figure was 24.6% (active).

For `CC(=O)/C(C#N)=C1\NC(=O)C(Cc2ccc(C)c(Cl)c2)S1` (centres undefined), in experiment [1], the inhibition is 31.8% (active).

As to `NC(=O)c1sc2nc3c(c(-c4ccco4)c2c1N)CCC3`, the inhibition in experiment [1] was 24.9% (active). On the same count and under the same terms, with `CC1=NN(c2ccccc2)C(=O)/C1=C\C=C\c1ccccc1` the figure was 28.9% (active). Same read-out and setting: with `Cc1ccc2nc(-c3ccccn3)c(Nc3ccccc3C)n2c1` the figure was 35.8% (active); with `Cc1c(Cl)cccc1N/C(SCC(=O)N1CCCCCC1)=C(/C#N)c1nc2ccccc2s1`, 36% (active). The same measure, in the same setting: next, `O=C(Nc1ccccc1)c1ccccc1NS(=O)(=O)c1ccc(Cl)s1`: 27.7% (active); `COc1cccc(/C=N/Nc2ncnc(Cl)c2N)c1O`: 30.7% (active); `CCc1ccc2c(c1)C1(NN=C(c3cccc4ccccc34)S1)C(=O)N2` (centres undefined): 30% (active). Consider `COC(=O)[C@@]1(Cc2ccccc2)[C@H]2C(=O)N(Cc3ccccc3)C(=O)[C@H]2[C@H]2CN=C(SCc3ccc(C#N)cc3)N21`, for which the inhibition in experiment [1] was 28.4% (active).

Take `O=C(CSc1nnnn1-c1ccccc1)Nc1nsc(-c2ccccc2)n1`: in experiment [1], the inhibition is 27.7% (active). On the same count and under the same terms, with `COc1ccc(NS(=O)(=O)c2cc(NC(=O)c3ccc(Cl)cc3)ccc2N2CCOCC2)cc1` the figure was 26.8% (active); with `O=C(CCCN1C(=O)/C(=C/c2cccc(Br)c2)SC1=S)Nc1ccccn1`, 31% (active); with `c1ccc(-[n+]2nc(Nc3cccc4ccccc34)sc2-c2c3ccccc3cc3ccccc23)cc1`, 23.6% (active).

On to `C=CCSc1nsc(NC(=O)Nc2ccc(F)cc2)n1`, for which the inhibition in experiment [1] was 28% (active). On the same count and under the same terms, with `O=C(N/N=C/c1c(O)ccc2ccccc12)c1cccnc1` the figure was 29.9% (active). Still for that read-out and setting: next, `N#Cc1c2ccc(O)cc2n2ccccc12`: 35.2% (active); `COc1ccc(/C(C)=N/NC(=O)c2cccc(S(=O)(=O)N3CCCC3)c2)c(O)c1`: 34.4% (active); `Oc1ccc(COCc2ccccc2)c2cccnc12`: 28.7% (active). Still for that read-out and setting: next, `COc1ccc2c(C(=O)CCl)c[nH]c2c1`: 24.1% (active).

Regarding `COc1cccc(/C=N/NC(=O)c2c(C)nc3ccc(Br)cn23)c1O`, the inhibition in experiment [1] is 32.3% (active). `COc1ccc(C2=Nn3c(nnc3-c3ccccc3F)SC2)cc1OC1CCOC1` (centres undefined): the inhibition in experiment [1] is 33.4% (active).
